Records with an inconclusive call do not appear. Unmarked numbers belong to inactive results. Active and inactive are the calls of the source. Calls come from the whole dose curve; as a rule, active = well fitted activation curve with a large enough effect in the repeat runs; inconclusive = weak or mixed curves; inactive = no such curve, though single readings can be large or run the other way. Residues, ends and D or L forms follow the SMILES beside them.
target: Nuclear receptor subfamily 1 group I member 2 (Homo sapiens) (UniProt O75469); experiment: CYP3A4 induction through human pregnane X receptor (PXR) by small molecules, qHTS assay (AID 1346984); details: DPX-2 HepG2 PXR, CYP3A4-luciferin luminescence, 24 h; series mostly up to 46.1 µM; activation: at the top concentration; note: nearly all actives have a fitted effect of over 40% in size
Description: National Center for Advancing Translational Sciences [NCATS]
NIH Chemical Genomics Center [NCGC]
U.S. Environmental Protection Agency [EPA]
National Institutes of Environmental Health Sciences [NIEHS]
National Toxicology Program [NTP]
The Pregnane X receptor (PXR), a ligand activated nuclear receptor plays a critical role in the regulation of genes involved in drug metabolism and transporters. Activation of PXR is responsible for unwanted adverse drug reactions. PXR binds xenobiotics and when compounds interact with PXR enhances the expression of CYP3A genes. Identifying the compounds with the potential for PXR activation and CYP3A4 induction can be of importance in improving the efficacy of drugs with less toxicity and avoiding drug-drug interactions.
DPX-2 (Puracyp, Inc.) cell lines, used for screening against human PXR activation has HepG2 cells co-transfected with a PXR response element and a luciferase construct containing CYP3A4 promoter. Increase in luciferase activity can be used to identify the compounds that cause the induction of CYP3A4.
DPX-2 cells were dispensed at 2,000 cells per well in 5uL of assay medium into white, solid-bottom 1536-well plates using a Multidrop Combi dispenser (Thermo Scientific). The assay plates were incubated at 37C for 5hr before transferring 23nL of test compounds dissolved in DMSO and positive control via Pintool station (Wako). The assay plates were incubated at 37C for 24hr. After 24hr compound treatment, 1uL of 3uM (final concentration) P450 substrate (P450-Glo CYP3A4 screening system with Luciferin-IPA, Promega) was added by a Flying Reagent Dispenser (FRD, Aurora Discovery). The assay plates were incubated for 3hr at 37C. Then 5ul One-Glo assay reagent (Promega) was added to each plate by an FRD and following 30 min incubation at room temperature, luciferase activity was quantified on a ViewLux plate reader (Perkin Elmer).
% is set by controls: 0 for no effect and ±100 for the full control effect.

Row | SMILES | activation | outcome
1 | O=C(O)CCCCC(=O)O | -12.7% | 
2 | OC(Cn1cncn1)(Cn1cncn1)c1ccc(F)cc1F | 0.505% | 
3 | CC1(C)[C@@H]2CC[C@@]1(C)C(=O)C2 | 2.93% | 
4 | CCCCC(CC)COC(=O)/C=C/c1ccc(OC)cc1 (stereo not given) | -5.13% | 
5 | CC(C)[C@@H]1CC[C@@H](C)C[C@H]1O | 0.856% | 
6 | CCCC(O)C(CC)CO (stereo not given) | 1.83% | 
7 | O=C(O)c1cc(N=Nc2ccc(S(=O)(=O)Nc3ccccn3)cc2)ccc1O | -1.82% | 
8 | C/C=C/c1ccc(OC)cc1 | -4.81% | 
9 | CC(C)(Oc1ccc(C2CC2(Cl)Cl)cc1)C(=O)O (stereo not given) | 15.1% | 
10 | O=C1CN(/N=C/c2ccc([N+](=O)[O-])o2)C(=O)N1 | -25.3% | 
11 | O=C(c1ccccc1)C(O)c1ccccc1 (stereo not given) | -5.87% | 
12 | CC(O)C(=O)O (stereo not given) | -1.62% | 
13 | c1ccc2[nH]ccc2c1 | -6.41% | 
14 | NC(=O)c1ccccc1O | -3.07% | 
15 | Nc1ccc(C(=O)O)cc1 | -10% | 
16 | Cc1ccccc1C(OCCN(C)C)c1ccccc1 (stereo not given) | 8.18% | 
17 | Oc1ccc(/C=C/c2cc(O)cc(O)c2)cc1 | -33.8% [at 20.6 µM] | 
18 | NC(N)=O | -1.56% | 
19 | O=c1ccc2ccccc2o1 | -7.61% | 
20 | CCCC(CCC)C(=O)O | -3.47% | 
21 | CC(O)CN(CCN(CC(C)O)CC(C)O)CC(C)O (stereo not given) | -1.6% | 
22 | O=C(O)CCC(=O)O | -0.958% | 
23 | CCCCCCCCCCCCCCCC(=O)O | -4.51% | 
24 | Cc1cn([C@H]2C[C@H](N=[N+]=[N-])[C@@H](CO)O2)c(=O)[nH]c1=O |  | inactive
25 | CC(O)CO (stereo not given) | -5.96% | 
26 | CC(=O)OCC(COC(C)=O)OC(C)=O | -8.82% | 
27 | COC(=O)[C@H](Cc1ccccc1)NC(=O)[C@@H](N)CC(=O)O (H-Asp-Phe-OMe) |  | inactive
28 | Cc1cc(=O)[nH]c(=S)[nH]1 | -2.12% | 
29 | CCOc1ccc(NC(=O)CC(C)O)cc1 (stereo not given) | -3.56% | 
30 | O=c1cc[nH]c(=S)[nH]1 | -1.49% | 
